Inconclusive results are not listed. The source made the active and inactive calls. How the source made its calls, unless noted: active means hit-call score of the fitted dose curve at least 0.9, where 1 is the maximum; inactive means score below 0.9.
Assays:
[1] = ATG_PBREM_CIS: Attagene CIS-FACTORIAL HepG2 Assay for human Phenobarbital-responsive Enhancer Module (PBREM) (AID 2282955); settings: HepG2 PBREM cis-reporter, Attagene multiplexed transcription; actives raise or lower the signal
How it was run: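 HepG2 cells transiently transfected with multiple cis-regulated reporter transcription units; endogenous factor activity at the PBREM element measured as reporter mRNA 24 h after dosing, via RT-PCR and capillary electrophoresis of fluorescent fragments; bidirectional fitting versus DMSO.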

[2] = ATG_PXRE_CIS: Attagene CIS-FACTORIAL HepG2 Assay for human Pregnane X Receptor Element (PXRE) (AID 2282957); settings: HepG2 Attagene CIS-FACTORIAL PXRE reporter, mRNA; actives raise or lower the signal
How it was run: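 HepG2 cells transiently transfected with cis-element-driven multiplexed reporter units; after 24 h chemical exposure, reporter mRNA measured by RT-PCR, 6-FAM labelling, HpaI digestion and capillary electrophoresis. Bidirectional fitting relative to DMSO.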

[3] = ATG_RORE_CIS: Attagene CIS-FACTORIAL HepG2 Assay for human RAR-related Orphan Receptor Element (RORE) (AID 2282959); settings: HepG2 Attagene cis-factorial RORE reporter, mRNA; actives raise or lower the signal
How it was run: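 HepG2 cells transiently transfected with multiple cis-element reporter transcription units, exposed to chemical for 24 h. Reporter mRNA quantified by RT-PCR, 6-FAM primer-extension labeling, HpaI digestion and capillary electrophoresis; bidirectional fit versus DMSO baseline.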

[4] = ATG_Sox_CIS: Attagene CIS-FACTORIAL HepG2 Assay for human SRY-box transcription factor (SOX) (AID 2282960); settings: HepG2 Attagene cis-factorial SOX reporter, mRNA; actives raise or lower the signal
How it was run: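 HepG2 cells transiently transfected with cis-element-driven multiple reporter transcription units, dosed 24 h; reporter mRNA measured by RT-PCR, FAM labelling, HpaI digestion and capillary electrophoresis. Bidirectional fit versus DMSO baseline.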

[5] = biological target: Transcription factor Sp1 (Homo sapiens) (UniProt P08047); assay: ATG_Sp1_CIS: Attagene CIS-FACTORIAL HepG2 Assay for human Specificity Protein 1 (Sp1) (AID 2282961); settings: HepG2 Sp1 cis-reporter transcription, actives raise or lower the signal
How it was run: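 HepG2 cells transiently transfected with multiple reporter transcription units driven by cis-regulatory elements; Sp1-responsive reporter mRNA measured 24 h after dosing by RT-PCR and capillary electrophoresis fluorescence, fitted bidirectionally against DMSO baseline.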

[6] = ATG_SREBP_CIS: Attagene CIS-FACTORIAL HepG2 Assay for human Sterol Regulatory Element Binding (SREBP) (AID 2282962); settings: HepG2 Attagene cis-factorial SREBP reporter, mRNA; actives raise or lower the signal
How it was run: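 mRNA induction of transfected cis-promoter reporters in HepG2 cells, 24 h post-dose. Detection: RT-PCR with 6-FAM-labelled products, HpaI digest, capillary electrophoresis. DMSO served as negative control and baseline.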

[7] = biological target: Signal transducer and activator of transcription 3 (Homo sapiens) (UniProt P40763); assay: ATG_STAT3_CIS: Attagene CIS-FACTORIAL HepG2 Assay for human Signal Transducer and Activator of Transcription 3 (STAT3) (AID 2282963); settings: HepG2, Attagene cis-factorial STAT3 reporter transcription; actives raise or lower the signal
How it was run: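 Endogenous STAT3-responsive cis-element activity was read in transiently transfected HepG2 cells after 24 h treatment. Reporter transcripts were quantified via RT-PCR and capillary electrophoresis, with DMSO as negative control and bidirectional curve fitting.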

[8] = ATG_TA_CIS: Attagene CIS-FACTORIAL HepG2 Assay for human TA Basal Promoter (AID 2282964); settings: HepG2 Attagene CIS-factorial TA basal promoter reporter; actives raise or lower the signal
How it was run: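 Background-control readout: TA basal promoter reporter mRNA, fitted in both directions relative to DMSO. Measured by RT-PCR and capillary electrophoresis 24 hours after treating HepG2 human liver cells transiently carrying multiplexed cis-regulated reporter constructs.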

[9] = ATG_TCF_b_cat_CIS: Attagene CIS-FACTORIAL HepG2 Assay for human T-Cell-Factor with beta-catenin (TCF/b-cat) (AID 2282965); settings: HepG2 TCF/beta-catenin cis-reporter transcription, actives raise or lower the signal
How it was run: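 Measured: reporter mRNA in HepG2 transiently transfected with cis-promoter reporter units, 24 h after chemical addition. Fitting was bidirectional, DMSO as negative control.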

[10] = ATG_TAL_CIS: Attagene CIS-FACTORIAL HepG2 Assay for human TAL Basal Promoter (AID 2282966); settings: HepG2 Attagene cis-factorial TAL promoter reporter; actives raise or lower the signal;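 further: background control endpoint measuring basal TAL promoter reporter mRNA not a specific factor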
How it was run: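 HepG2 cells transiently transfected with multiplexed cis-promoter reporter units, dosed 24 h. Reporter mRNA quantified by RT-PCR, 6-FAM labelling, HpaI digestion and capillary electrophoresis; TAL basal promoter serves as background control, fitted bidirectionally versus DMSO.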

[11] = ATG_TGFb_CIS: Attagene CIS-FACTORIAL HepG2 Assay for human Transforming Growth Factor (TGF) (AID 2282967); settings: HepG2 Attagene CIS TGFb reporter, mRNA transcription; actives raise or lower the signal
How it was run: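 Endogenous TGFB1-linked transcription factor activity read as reporter mRNA via RT-PCR and capillary electrophoresis, 24 h after dosing transiently transfected HepG2 cells. Gain or loss of signal fitted relative to DMSO.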

[12] = ATG_VDRE_CIS: Attagene CIS-FACTORIAL HepG2 Assay for human Vitamin D Receptor Element (VDRE) (AID 2282968); settings: HepG2 VDRE cis-reporter transcription, actives raise or lower the signal
How it was run: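 Reporter mRNA induction, quantified by capillary electrophoresis of fluorescently labelled RT-PCR products, was read 24 h after dosing HepG2 cells carrying transiently transfected cis-regulated reporter units; gain or loss relative to DMSO.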

[13] = biological target: Estrogen receptor (Homo sapiens) (UniProt P03372); assay: ATG_ERa_TRANS: Attagene TRANS-FACTORIAL HepG2 Assay for human Estrogen Receptor alpha (ERa) (AID 2282970; active means hit-call score of the fitted dose curve at least 0.9, where 1 is the maximum); settings: HepG2 Attagene TRANS ERa GAL4 reporter, mRNA
How it was run: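 HepG2 cells transiently transfected with multiplexed GAL4-UAS reporter units read out chimeric NR-Gal4 activity. After 24 h compound exposure, reporter mRNA was quantified by RT-PCR, 6-FAM labeling, HpaI digestion and capillary electrophoresis, relative to DMSO.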

[14] = biological target: X-box-binding protein 1 (Homo sapiens) (UniProt P17861); assay: ATG_Xbp1_CIS: Attagene CIS-FACTORIAL HepG2 Assay for human X-box Binding Protein 1 (XBP1) (AID 2282972); settings: HepG2 XBP1 cis-element reporter, Attagene multiplex; actives raise or lower the signal
How it was run: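 Fluorescence-labelled cDNA fragments from reporter transcripts, separated by capillary electrophoresis, give the signal. Source: HepG2 cells transfected with promoter-driven reporter units, harvested 24 h post-dose. DMSO served as reference for bidirectional curve fitting.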

[15] = ATG_GAL4_TRANS: Attagene TRANS-FACTORIAL HepG2 Assay for GAL4 (Internal Marker) (AID 2282976; active means hit-call score of the fitted dose curve at least 0.9, where 1 is the maximum); settings: HepG2 Attagene TRANS GAL4 internal marker reporter
How it was run: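 Background-control readout: GAL4-UAS reporter transcript in transiently transfected HepG2 cells after 24 h compound exposure. Measured by RT-PCR, 6-FAM primer extension, HpaI digest and capillary electrophoresis; gain-of-signal fit versus DMSO.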

[16] = ATG_PPRE_CIS: Attagene CIS-FACTORIAL HepG2 Assay for human Peroxisome Proliferator-activated Response Element (PPRE) (AID 2282958); settings: HepG2 PPRE cis-element reporter, Attagene transcription factor profiling; actives raise or lower the signal
How it was run: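 HepG2 cells transiently transfected with multiplexed cis-element reporter units measure endogenous transcription factor activity. After 24 h compound exposure, reporter mRNA is quantified by RT-PCR, 6-FAM labeling, HpaI digestion and capillary electrophoresis; bidirectional fits are made against DMSO baseline.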

[17] = ATG_M_19_TRANS: Attagene TRANS-FACTORIAL HepG2 Assay for M19 Transcription Factor (Internal Marker) (AID 2282974; active means hit-call score of the fitted dose curve at least 0.9, where 1 is the maximum); settings: HepG2 Attagene TRANS-FACTORIAL M19 internal marker reporter
How it was run: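 HepG2 cells transiently transfected with multiple GAL4-UAS reporter transcription units were exposed to chemicals for 24 h. Reporter mRNA was read by RT-PCR, 6-FAM primer extension, HpaI digestion and capillary electrophoresis; gain of signal fitted relative to DMSO.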

[18] = biological target: Nuclear receptor subfamily 1 group I member 3 (Homo sapiens) (UniProt Q14994); assay: ATG_CAR_TRANS: Attagene TRANS-FACTORIAL HepG2 Assay for human Constitutive Androstane Receptor (CAR) (AID 2282969; active means hit-call score of the fitted dose curve at least 0.9, where 1 is the maximum;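 further: activators raise reporter mRNA above DMSO so AC50 marks induction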); settings: HepG2 Attagene TRANS-FACTORIAL CAR reporter
How it was run: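 Readout is reporter mRNA induction, quantified by fluorescent primer extension and capillary electrophoresis after RT-PCR. Cells were HepG2 transiently carrying chimeric NR-Gal4 constructs with GAL4-UAS reporters, treated for 24 h; activity scored upward from DMSO.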

[19] = biological target: Paired box protein Pax-6 (Homo sapiens) (UniProt P26367); assay: ATG_Pax6_CIS: Attagene CIS-FACTORIAL HepG2 Assay for human Paired Box 6 (PAX6) (AID 2282956); settings: HepG2 CIS-FACTORIAL PAX6 reporter transcription, RNA readout; actives raise or lower the signal
How it was run: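 Multiplexed cis-reporter HepG2 system; 24 h treatment; reporter mRNA read by RT-PCR/CE fluorescence; bidirectional fit vs DMSO.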

Measured: AC50

Estrogen receptor (Homo sapiens), sequence (P03372 whole entry, looked up, the tested form may be a part): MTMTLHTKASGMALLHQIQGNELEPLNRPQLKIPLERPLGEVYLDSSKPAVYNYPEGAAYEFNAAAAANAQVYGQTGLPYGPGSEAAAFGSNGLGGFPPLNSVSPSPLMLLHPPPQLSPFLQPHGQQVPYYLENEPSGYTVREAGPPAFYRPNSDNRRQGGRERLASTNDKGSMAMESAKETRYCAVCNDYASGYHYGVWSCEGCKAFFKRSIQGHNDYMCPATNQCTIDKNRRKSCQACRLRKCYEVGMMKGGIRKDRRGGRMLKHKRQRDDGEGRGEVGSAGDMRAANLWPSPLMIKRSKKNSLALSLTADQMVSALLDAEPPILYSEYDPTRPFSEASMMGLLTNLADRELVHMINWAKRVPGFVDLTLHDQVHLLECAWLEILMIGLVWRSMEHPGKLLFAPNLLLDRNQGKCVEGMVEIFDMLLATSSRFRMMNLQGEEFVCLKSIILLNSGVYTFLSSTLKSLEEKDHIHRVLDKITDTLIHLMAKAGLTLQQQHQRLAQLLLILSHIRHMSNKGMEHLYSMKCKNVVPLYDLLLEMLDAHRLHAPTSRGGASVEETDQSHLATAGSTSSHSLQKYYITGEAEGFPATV
Transcription factor Sp1 (Homo sapiens), sequence (P08047 whole entry, looked up): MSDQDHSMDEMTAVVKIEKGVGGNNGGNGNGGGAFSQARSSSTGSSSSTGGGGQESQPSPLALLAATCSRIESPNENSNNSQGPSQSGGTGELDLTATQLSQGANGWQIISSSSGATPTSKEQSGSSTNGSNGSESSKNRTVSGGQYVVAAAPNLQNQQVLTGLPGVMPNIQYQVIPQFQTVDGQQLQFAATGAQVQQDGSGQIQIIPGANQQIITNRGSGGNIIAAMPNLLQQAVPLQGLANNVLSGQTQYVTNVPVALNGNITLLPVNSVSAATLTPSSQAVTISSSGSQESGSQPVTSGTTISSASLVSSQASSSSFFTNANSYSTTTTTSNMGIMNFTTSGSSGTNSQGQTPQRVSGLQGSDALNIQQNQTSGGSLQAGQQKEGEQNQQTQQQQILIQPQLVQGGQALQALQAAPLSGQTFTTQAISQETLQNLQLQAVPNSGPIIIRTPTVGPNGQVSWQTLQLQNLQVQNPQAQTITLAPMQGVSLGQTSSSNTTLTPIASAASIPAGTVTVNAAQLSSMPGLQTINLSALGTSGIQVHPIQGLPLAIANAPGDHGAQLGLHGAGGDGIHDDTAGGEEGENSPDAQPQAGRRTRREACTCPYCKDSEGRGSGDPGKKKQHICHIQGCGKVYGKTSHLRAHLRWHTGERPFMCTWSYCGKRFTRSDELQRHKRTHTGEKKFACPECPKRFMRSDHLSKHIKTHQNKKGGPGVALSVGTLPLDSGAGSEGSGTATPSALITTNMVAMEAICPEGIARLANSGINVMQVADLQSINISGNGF
Signal transducer and activator of transcription 3 (Homo sapiens), sequence (P40763 whole entry, looked up): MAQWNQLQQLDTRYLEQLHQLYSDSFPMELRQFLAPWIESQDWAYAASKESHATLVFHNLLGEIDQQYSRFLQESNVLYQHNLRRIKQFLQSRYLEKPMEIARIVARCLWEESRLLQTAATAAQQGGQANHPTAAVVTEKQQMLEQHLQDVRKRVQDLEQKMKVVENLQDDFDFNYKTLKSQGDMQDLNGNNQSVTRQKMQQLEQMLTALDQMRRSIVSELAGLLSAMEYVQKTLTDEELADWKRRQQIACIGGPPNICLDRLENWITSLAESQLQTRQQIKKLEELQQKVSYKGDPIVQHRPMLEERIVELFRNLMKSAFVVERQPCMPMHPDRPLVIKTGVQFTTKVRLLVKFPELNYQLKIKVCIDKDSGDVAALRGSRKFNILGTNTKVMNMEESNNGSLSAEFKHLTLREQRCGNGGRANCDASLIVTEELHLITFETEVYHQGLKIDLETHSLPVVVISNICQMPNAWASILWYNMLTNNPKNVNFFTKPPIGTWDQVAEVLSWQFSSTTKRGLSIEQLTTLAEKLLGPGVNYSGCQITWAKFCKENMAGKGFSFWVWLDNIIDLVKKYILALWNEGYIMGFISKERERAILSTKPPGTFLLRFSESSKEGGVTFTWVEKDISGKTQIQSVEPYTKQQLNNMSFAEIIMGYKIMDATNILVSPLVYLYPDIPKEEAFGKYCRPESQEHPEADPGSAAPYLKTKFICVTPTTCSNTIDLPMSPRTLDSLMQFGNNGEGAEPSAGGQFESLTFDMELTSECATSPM
X-box-binding protein 1 (Homo sapiens), sequence (P17861 whole entry, looked up, the tested form may be a part): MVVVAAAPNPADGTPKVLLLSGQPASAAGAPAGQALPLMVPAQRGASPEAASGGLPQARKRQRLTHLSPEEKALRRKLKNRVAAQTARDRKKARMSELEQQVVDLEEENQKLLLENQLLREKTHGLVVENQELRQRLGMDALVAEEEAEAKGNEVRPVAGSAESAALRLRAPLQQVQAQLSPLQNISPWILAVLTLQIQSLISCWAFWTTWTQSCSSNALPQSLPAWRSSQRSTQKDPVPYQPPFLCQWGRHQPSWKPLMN
Nuclear receptor subfamily 1 group I member 3 (Homo sapiens), sequence (Q14994 whole entry, looked up, the tested form may be a part): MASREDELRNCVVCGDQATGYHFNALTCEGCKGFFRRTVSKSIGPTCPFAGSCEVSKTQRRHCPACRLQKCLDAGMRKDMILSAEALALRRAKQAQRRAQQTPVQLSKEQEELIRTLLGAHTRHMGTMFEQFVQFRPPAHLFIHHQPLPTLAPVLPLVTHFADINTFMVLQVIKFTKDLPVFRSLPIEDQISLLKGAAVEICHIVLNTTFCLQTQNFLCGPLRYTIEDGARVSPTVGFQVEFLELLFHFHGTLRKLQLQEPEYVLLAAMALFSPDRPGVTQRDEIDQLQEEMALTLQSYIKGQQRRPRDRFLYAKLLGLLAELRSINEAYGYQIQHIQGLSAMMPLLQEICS
Paired box protein Pax-6 (Homo sapiens), sequence (P26367 whole entry, looked up): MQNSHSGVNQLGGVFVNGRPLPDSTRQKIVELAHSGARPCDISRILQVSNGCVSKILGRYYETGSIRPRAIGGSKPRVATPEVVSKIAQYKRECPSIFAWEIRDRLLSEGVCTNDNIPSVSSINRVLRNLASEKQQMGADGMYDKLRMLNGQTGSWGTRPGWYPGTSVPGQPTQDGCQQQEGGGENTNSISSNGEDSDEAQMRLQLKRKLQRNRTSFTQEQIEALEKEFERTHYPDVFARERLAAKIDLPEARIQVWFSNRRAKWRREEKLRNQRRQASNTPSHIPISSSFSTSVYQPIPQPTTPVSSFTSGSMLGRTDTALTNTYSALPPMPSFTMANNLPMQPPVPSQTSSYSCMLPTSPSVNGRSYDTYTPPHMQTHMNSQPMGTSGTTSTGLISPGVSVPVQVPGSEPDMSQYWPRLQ

CC(C)CO
active: [11] 0.224 µM
not listed: [16] | [17] | [18] | [19]
inactive: all other assays above

CCCC/C=C/C=C\C=O
active: [2] 2.79 µM | [4] 162 µM | [9] 100 µM | [12] 6.51 µM | [14] 178 µM
not listed: [6] | [18] | [19]
inactive: all other assays above

O=C(O)C1CCC(C(=O)O)CC1 (centres undefined)
not listed: [15] | [16] | [17] | [18] | [19]
inactive: all other assays above

CN(C)Cc1cc(CN(C)C)c(O)c(CN(C)C)c1
not listed: [7] | [12] | [15] | [16] | [17] | [18] | [19]
inactive: all other assays above

CCCCOCC(C)O (centres undefined)
not listed: [15] | [16] | [17] | [19]
inactive: all other assays above

Nc1nc(N)nc(-c2ccccc2)n1
not listed: [12] | [15] | [19]
inactive: all other assays above

CC(C)c1cc(C(C)C)cc(C(C)C)c1
active: [19] 159 µM | [2] 52.1 µM | [4] 159 µM | [5] 145 µM | [6] 100 µM | [9] 169 µM | [12] 100 µM | [13] 58.9 µM
inactive: [16] | [3] | [7] | [8] | [10] | [11] | [14] | [17]

O=C(O)C(F)(F)C(F)(F)C(F)(F)C(F)(F)C(=O)O
not listed: [9] | [17] | [18] | [19]
inactive: all other assays above

CC=C(C)C=CC=C(C)C
active: [2] 6.96 µM | [12] 27.7 µM
not listed: [15] | [16] | [17] | [19]
inactive: all other assays above

— PubChem BioAssay (EPA / NIEHS)
